Screening data deposited in PubChem BioAssay by several laboratories.
Most compounds without a hit are left out; they make up all but 1.4% or so of the library.
eLon inh: E. coli protease La inhibition. 0.42% of 360,000 active. purified E. coli Lon protease, fluorescence polarization. P0A9M0. AID 602123. inhibition, % at 7.94 µM; in the data active = inhibition above about 13%, passing the limit was not always enough
MCL1-BIM inh: MCL1-BIM-BH3 interaction inhibition (human). GST-MCL1 / FITC-Bim-BH3 fluorescence polarization. 0.68% of 320,000 active. AID 2057. inhibition, % at 10.9 µM;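 active = inhibition above the mean inhibition of all tested compounds plus 3 SD, set per campaign, cut at about 40% in these data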;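 also: higher means more loss of mP so more displacement of Bim peptide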
Target sequence (Q07820 whole entry, looked up): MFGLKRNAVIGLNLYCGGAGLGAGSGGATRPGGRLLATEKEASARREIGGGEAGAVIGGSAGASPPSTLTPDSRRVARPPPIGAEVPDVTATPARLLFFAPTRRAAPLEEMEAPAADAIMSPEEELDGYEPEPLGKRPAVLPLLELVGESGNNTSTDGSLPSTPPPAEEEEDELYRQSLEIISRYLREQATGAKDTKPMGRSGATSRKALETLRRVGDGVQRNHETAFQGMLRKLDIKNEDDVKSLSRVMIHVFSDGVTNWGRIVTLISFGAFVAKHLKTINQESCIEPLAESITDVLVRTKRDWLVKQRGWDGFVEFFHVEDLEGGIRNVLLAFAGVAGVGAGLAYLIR
GLD-1 TGE inh: GLD-1-TGE RNA interaction inhibition (C. elegans); 0.44% of 320,000 active; Q17339; purified GLD-1 + fluorescein TGE RNA, fluorescence polarization; inhibition, % at 5.96 µM;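 active = percent inhibition above a per-plate cutoff, the plate mean of test compounds plus 3 SD, cut at about 30% in these data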
Bcl-xL primary: inhibitors of human Bcl-xL; Q07817; GST-Bcl-xL / FITC-Bim BH3 peptide fluorescence polarization; inhibition, % at 10.9 µM; 0.7% of 320,000 active; AID 2129;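 active = inhibition above the mean of all tested compounds plus 3 SD, cutoff set per campaign, cut at about 30% in these data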;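 also: inhibitors lower millipolarization by displacing the labeled peptide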
MEX-5 binding: C. elegans MEX-5 TCR-2 RNA binding activity. Q9XUB2. MEX-5/FITC-TCR2 RNA binding, fluorescence polarization; stronger effect = lower value. activity score (negative = inhibition of binding), % at 10 µM. 0.38% of 300,000 active. AID 1832;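 active = inhibition past about -25% in most replicates, and total fluorescence under double the plate's negative control median, limit read from the data; inconclusive = replicates evenly split on the limit, or fluorescence at least double controls; inactive = too little inhibition in most replicates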
Each line names hits and unclear results; the compound was inactive in the other large screens.

COc1cccc(C(=O)NCC(=O)NNc2ncnc(N)c2[N+](=O)[O-])c1	MEX-5 binding -32
CC(C)c1cc(=O)oc2c3c4c(cc12)CCCN4CCC3	GLD-1 TGE inh 44
CC1(C(=O)NS(=O)(=O)Cc2ccccc2)CCN1C(=O)Cc1ccccc1 (stereo unspecified)	none (no result: MCL1-BIM inh, GLD-1 TGE inh, Bcl-xL primary, MEX-5 binding)
COc1ccccc1CN=c1c([N+](=O)[O-])nn(-c2ccc3c(c2)OCCO3)n1O	none
CN1C(=O)/C(=C\c2ccc(N(C)C)cc2)OC1=S	MEX-5 binding -89 (no result: MCL1-BIM inh, GLD-1 TGE inh, Bcl-xL primary)
CCCOc1ccc(F)cc1-c1cc(C(=O)NCc2cccc(C(F)(F)F)c2)[nH]n1	none (no result: MCL1-BIM inh, GLD-1 TGE inh, Bcl-xL primary, MEX-5 binding)
CCOc1c(C=C(C#N)C#N)c2ccccc2n1CC	MEX-5 binding -39
COc1ccc(/C=C2\C(=O)NC(=S)N2C(=O)c2ccc(C)cc2)cc1	MEX-5 binding -26.1
CCC(=O)[C@@H](C)[C@@H](OC(C)=O)[C@H](C)C[C@@H](C)[C@H]1OC(=O)C[C@@]2(O)CC=C(C)C(O2)C(C)=CCCC[C@H](O[C@H]2C[C@@H](OC(N)=O)[C@H](OC(C)=O)[C@@H](C)O2)C=C[C@H](C)C[C@H]1C	none (no result: MCL1-BIM inh, GLD-1 TGE inh, Bcl-xL primary, MEX-5 binding)
O=C1c2c(O)cccc2Cc2cccc(O)c21	Bcl-xL primary 31 (no result: MEX-5 binding)
c1coc(C2Nc3cccc4cccc(c34)N2)c1	MCL1-BIM inh 57.7, Bcl-xL primary 51.3 (no result: eLon inh)
C/C(=C\c1ccccc1F)C1Nc2cccc3cccc(c23)N1	Bcl-xL primary 31 (no result: MEX-5 binding)
Cc1ccc2nc3c(cc(C(=O)NCC4CCCO4)c(=N)n3CCCOC(C)C)c(=O)n2c1 (stereo unspecified)	none (no result: MEX-5 binding)
N#Cc1c(N)sc(=S)c2c1CCN(Cc1ccccc1)C2	MCL1-BIM inh 174, Bcl-xL primary 144 (no result: eLon inh, MEX-5 binding)
Cc1ccc(S(=O)(=O)c2cc3c(=O)n4ccccc4nc3n(CCc3ccccc3)c2=N)cc1	MEX-5 binding -32
CC(=O)Nc1cccc2c1C(=O)N(c1ccccc1C)C2=O	none
COc1ccc(-c2nc(-c3ccccc3)nc(N3CCN(C)CC3)c2C#N)cc1	none
COCCN1CCn2c(nc3cc(NC(=O)NC4CCCCC4)ccc32)C1	Bcl-xL primary 33 (no result: MEX-5 binding)
CN1/C(=C\C=C2/C(=O)Oc3ccccc3C2=O)C(C)(C)c2ccccc21	Bcl-xL primary 47 (no result: eLon inh)
O=C(CC[C@H]1O[C@@H](n2cnc3c(NC(=O)c4ccccc4)ncnc32)[C@H](O)[C@@H]1O)NCC1CCCCC1	none (no result: MCL1-BIM inh, GLD-1 TGE inh, Bcl-xL primary, MEX-5 binding)
CCN(CC)C(=O)C1=C(C)N(CCC2=CCCCC2)C(=O)C(CC(=O)NCc2ccco2)C1 (stereo unspecified)	none (no result: MCL1-BIM inh, GLD-1 TGE inh, Bcl-xL primary, MEX-5 binding)
CN(C)c1ccc(/C=C2\N=C(C(C)(C)C)OC2=O)cc1	MEX-5 binding -43
Cn1c(=O)c(=O)n(C)c2cc(S(=O)(=O)CCC(=O)NCc3ccccc3)ccc21	none
O=c1cc(O)c2ccc(O)cc2o1	none
CC1(C(=O)Nc2ccc(F)c(Cl)c2)Cc2c(-c3ccccc3)ccnc2O1 (stereo unspecified)	none (no result: MCL1-BIM inh, GLD-1 TGE inh, Bcl-xL primary, MEX-5 binding)
CN1C(=O)NC(c2cccc(F)c2)C2=C1CC(C)(C)CC2=O (stereo unspecified)	Bcl-xL primary 36
C=C(C)CN(CC)c1nc(N)c2c(N)nc3c(c2c1C#N)CC(=O)N3C12CC3CC(CC(C3)C1)C2	none
Cc1sc(NC(=O)c2sc3nc4c(C)cccc4cc3c2N)c(C#N)c1C	none
Cn1nc(C(C)(C)C)cc1N1C(=O)CCC1(C)C(=O)NCc1ccccc1 (stereo unspecified)	none (no result: MCL1-BIM inh, GLD-1 TGE inh, Bcl-xL primary, MEX-5 binding)
C[N+](C)(C)CC(=O)N/N=C/c1c2ccccc2cc2ccccc12	none
O=C(Nc1ccc(S(=O)(=O)Nc2nccs2)cc1)c1ccc(N2C(=O)c3ccccc3C2=O)cc1	MEX-5 binding -29
